From PubChem BioAssay (Tox21) come the findings set out here.

A short description of assay [1]: qHTS assay to identify small molecule antagonists of the thyroid receptor (TR) signaling pathway (AID 743065). Further: nearly all actives have a fitted effect of over 55% in size. Further: potency means the concentration at half of the fitted maximal effect. In short, it runs like this:
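GH3.TRE-Luc rat pituitary cells (two TREs driving luciferase) were dosed with compound, then stimulated with 1 nM T3 (final) for 23.5 h at 37 C. ONE-Glo luminescence was the read-out, with CellTiter-Fluor fluorescence as the cytotoxicity counter-screen.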

For assay [2], the system named is thyroid hormone receptor (rat, GH3 cells). Description: qHTS assay to identify small molecule agonists of the thyroid receptor (TR) signaling pathway (AID 743066; calls by dose curve).
The nature of assay [3]: qHTS assay to identify small molecule antagonists of the estrogen receptor alpha (ER-alpha) signaling pathway - cell viability counter screen (AID 743074; calls by dose curve; further: nearly all actives have a fitted effect of over 45% in size).
Assay [4] can be described thus: qHTS assay to identify small molecule antagonists of the estrogen receptor alpha (ER-alpha) signaling pathway using the BG1 cell line - cell viability counter screen (AID 743081).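 Further: compound given together with 17beta-estradiol as the ER stimulus; nearly all actives have a fitted effect of over 45% in size.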 Further: potency means the concentration at half of the fitted maximal effect.
Another assay addresses Aromatase (Homo sapiens) (UniProt P11511). Description: qHTS assay to identify aromatase inhibitors (AID 743083). Further: nearly all actives have a fitted effect of over 55% in size. Further: potency means the concentration at half of the fitted maximal effect.
Assay [5] in a line: qHTS assay to identify aromatase inhibitors - cell viability counter screen (AID 743084).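 Further: cells stimulated with testosterone during compound exposure; nearly all actives have a fitted effect of over 55% in size.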 Further: potency means the concentration at half of the fitted maximal effect.
Assay [6] addresses Estrogen receptor (Homo sapiens) (UniProt P03372). Description: qHTS assay to identify small molecule antagonists of the estrogen receptor alpha (ER-alpha) signaling pathway (AID 743069; active means well fitted curve in the direction sought with a large enough effect in the signal ratio in the repeat runs, not every such curve was filed as active; inconclusive means weak or mixed curves, or effect the other way; inactive means no such curve, though single readings can be large or run the other way; the % refers to the signal ratio; further: potency means the concentration at half of the fitted maximal effect). A digest of the protocol:
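In this cell-based reporter format, GripTite HEK293 cells harbouring ER-alpha-UAS-bla were grown overnight with 2% charcoal-stripped FBS, dosed with DMSO-dissolved compounds, then challenged with 17beta-estradiol. After 18 hr at 37C, beta-lactamase activity was detected by FRET fluorescence.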

Assay [7] has the same target. Description: qHTS assay to identify small molecule agonists of the estrogen receptor alpha (ER-alpha) signaling pathway (AID 743075; calls by dose curve; further: potency means the concentration at half of the fitted maximal effect).
Assay [8] has the same target. Description: qHTS assay to identify small molecule agonists of the estrogen receptor alpha (ER-alpha) signaling pathway using the BG1 cell line (AID 743079). Further: nearly all actives have a fitted effect of over 20% in size. Further: potency means the concentration at half of the fitted maximal effect.
The nature of assay [9]: qHTS assay to identify small molecule antagonists of the estrogen receptor alpha (ER-alpha) signaling pathway using the BG1 cell line (AID 743080; calls by dose curve;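 further: BG1 cells stimulated with 17beta-estradiol alongside compound; nearly all actives have a fitted effect of over 25% in size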; further: potency means the concentration at half of the fitted maximal effect). A digest of the protocol:
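After 5 days in phenol-red-free 10% charcoal-stripped FBS medium, BG1-Luc-4E2 cells were seeded, left 24 h at 37 C, co-treated with compounds and 17beta-estradiol for 21.5 h, then assayed for viability and luciferase.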

Molecules are shown by their SMILES. Several values for one entry are separate records, joined by “and”; a condition that tells them apart may be missing. Equal values may be shown once. Some structures have more than one record in an assay (separate samples or runs), and their calls can disagree. Activity calls are given as the source filed them. Unless noted, the call rests on the fitted dose curve; in most records, active means well fitted curve in the direction sought with a large enough effect in the repeat runs; inconclusive means weak or mixed curves; inactive means no such curve, though single readings can be large; an effect the other way counts as inactive or inconclusive.

Sequence of Estrogen receptor (Homo sapiens) (P03372 whole entry, looked up): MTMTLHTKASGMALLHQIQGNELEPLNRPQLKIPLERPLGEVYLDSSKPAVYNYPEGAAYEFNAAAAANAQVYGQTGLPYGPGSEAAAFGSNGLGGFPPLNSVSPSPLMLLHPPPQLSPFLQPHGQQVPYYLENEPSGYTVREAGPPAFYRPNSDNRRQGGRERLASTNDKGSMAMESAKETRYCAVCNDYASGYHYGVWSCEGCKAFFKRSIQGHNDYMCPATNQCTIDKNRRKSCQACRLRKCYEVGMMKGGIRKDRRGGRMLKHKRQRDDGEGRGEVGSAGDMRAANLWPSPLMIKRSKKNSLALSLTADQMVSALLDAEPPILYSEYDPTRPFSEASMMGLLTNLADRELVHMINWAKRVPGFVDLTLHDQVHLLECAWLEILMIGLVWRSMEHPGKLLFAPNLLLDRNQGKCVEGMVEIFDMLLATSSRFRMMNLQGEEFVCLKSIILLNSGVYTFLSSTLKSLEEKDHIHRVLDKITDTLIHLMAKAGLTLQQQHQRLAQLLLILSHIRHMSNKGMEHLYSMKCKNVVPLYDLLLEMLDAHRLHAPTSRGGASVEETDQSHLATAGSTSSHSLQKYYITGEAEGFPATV
Sequence of Aromatase (Homo sapiens) (P11511 whole entry, looked up): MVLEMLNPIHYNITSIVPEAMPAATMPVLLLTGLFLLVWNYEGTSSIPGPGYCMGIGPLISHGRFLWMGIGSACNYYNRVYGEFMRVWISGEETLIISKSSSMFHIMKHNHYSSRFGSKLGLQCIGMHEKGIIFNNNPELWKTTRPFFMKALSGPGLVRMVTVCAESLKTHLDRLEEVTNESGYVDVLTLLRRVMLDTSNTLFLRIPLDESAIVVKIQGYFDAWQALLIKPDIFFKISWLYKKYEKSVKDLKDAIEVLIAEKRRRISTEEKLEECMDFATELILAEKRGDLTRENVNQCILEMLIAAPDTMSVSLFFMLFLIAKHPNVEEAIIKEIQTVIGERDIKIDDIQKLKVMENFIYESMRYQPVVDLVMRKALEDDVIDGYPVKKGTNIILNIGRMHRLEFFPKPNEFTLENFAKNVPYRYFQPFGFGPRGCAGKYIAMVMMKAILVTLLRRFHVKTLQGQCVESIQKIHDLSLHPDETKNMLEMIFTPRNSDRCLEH

As to `CCCCCCCCCC(=O)OC`, the Potency entry (in assay [1]; in assay [2]; in [3]; in assay [4]; in the assay with Aromatase (Homo sapiens); in assay [5]) was “inactive” each time.
Turning to `CN(C)C(=N)N=C(N)N`, the Potency result in assay [1], in assay [2], in assay [3], in assay [4] and in assay [5] was “inactive” in each case.
In the case of `CC(C)(C)NC(=O)[C@H]1CC[C@H]2[C@@H]3CC[C@H]4NC(=O)C=C[C@]4(C)[C@H]3CC[C@]12C`, the Potency entry in assay [6], in [3], in assay [7], in [8], in [9] and in [4] was “inactive” each time. The Potency result (with Aromatase (Homo sapiens); in assay [5]) was “inactive” in each case.
Regarding `CCCC(=O)O`, the Potency entry (in assay [3]; in assay [4]; in the assay with Aromatase (Homo sapiens); in [5]) was “inactive” throughout.
In the case of `Cc1c(OCC(F)(F)F)ccnc1CS(=O)c1nc2ccccc2[nH]1` (stereo unspecified), the Potency result (in [3]; in assay [4]; in the assay with Aromatase (Homo sapiens); in assay [5]) was “inactive” throughout.
As to `CC(C)OC(=O)C(C)(C)Oc1ccc(C(=O)c2ccc(Cl)cc2)cc1`, the Potency entry in [6], in [3], in assay [7], in assay [8] and in [4] was “inactive” each time. In addition, the Potency entry in assay [9] was “inactive and 61.1 µM (active)”; with Aromatase (Homo sapiens), “inactive and 68.6 µM (active)”.
In the case of `Nc1ccc(S(=O)(=O)Nc2cnc3ccccc3n2)cc1`, the Potency entry (in assay [1]; in assay [2]; in [3]; in assay [4]; with Aromatase (Homo sapiens); in assay [5]) was “inactive” each time.
For the compound `COc1ccc(OC)c(C(O)CNC(=O)CN)c1` (stereo unspecified), the Potency result in assay [6], in assay [3], in [7], in [8], in assay [9] and in [4] was “inactive” throughout. Besides, the Potency result (in the assay with Aromatase (Homo sapiens); in [5]) was “inactive” throughout.
`C#C[C@]1(O)CC[C@H]2[C@@H]3CCC4=Cc5oncc5C[C@]4(C)[C@H]3CC[C@@]21C`: the Potency in assay [6] was 49 µM [inconclusive] (active); in assay [7], 3.38 µM [inconclusive] (active) and 6.17 µM [activator] (active); in assay [8], 668 nM (active) and 969 nM (active); in [9], “inactive and 61.1 µM (active)”. The Potency entry (in assay [3]; in assay [4]; with Aromatase (Homo sapiens); in assay [5]) was “inactive” in each case.
As to `COc1cccc2c1C(=O)c1c(O)c3c(c(O)c1C2=O)C[C@@](O)(C(=O)CO)C[C@@H]3O[C@H]1C[C@H](N)[C@H](O)[C@H](C)O1`, the Potency result in [2], in assay [3], in assay [8] and in [9] was “inactive” in each case. Further, the Potency result is “inactive and 6.01 µM [inconclusive] (active) and 3.46 µM [inconclusive] (active)” in assay [6]; “inactive and 2.68 µM [inconclusive] (active) and 15.5 µM [inconclusive] (active)” in [7]; “inactive and 27.3 µM (active)” in [4]; “inactive and 6.68 µM (active) and 1.72 µM (active)” in the assay with Aromatase (Homo sapiens); “inactive and 13.3 µM (active) and 12.2 µM (active)” in assay [5].
Turning to `Cc1ccc(C(=O)c2cc(O)c(O)c([N+](=O)[O-])c2)cc1`, the Potency in assay [1] was 68.6 µM (active); in assay [4], 33.5 µM (active) and 54.5 µM (active). Also, the Potency entry in [2] and in [5] was “inactive” throughout.
For the compound `CC(=O)C1(C)CC2=C(CCCC2(C)C)CC1C` (stereo unspecified), the Potency result (in [1]; in [2]; in [3]; in assay [4]; with Aromatase (Homo sapiens); in [5]) was “inactive” each time.
For `Cn1cnc([N+](=O)[O-])c1Sc1ncnc2nc[nH]c12`, the Potency entry in assay [2], in assay [6], in assay [3], in assay [7], in assay [8] and in assay [4] was “inactive” throughout. The Potency entry (in the assay with Aromatase (Homo sapiens); in [5]) was “inactive” throughout.
For the compound `CCC(C)c1ccccc1O` (stereo unspecified), the Potency result (in assay [1]; in [2]; in [4]; in the assay with Aromatase (Homo sapiens); in [5]) was “inactive” in each case.
`C#C[C@]1(O)CC[C@H]2[C@@H]3CCc4cc(OC)ccc4[C@H]3CC[C@@]21C`: the Potency entry in assay [2], in assay [3], in assay [9], in assay [4] and in assay [5] was “inactive” in each case. The Potency in assay [7] is 19 nM [inconclusive] (active) and 30.9 nM [inconclusive] (active); in [8], 1.5 nM (active) and 0.8 nM (active).
As to `c1ccc(Nc2ccccc2)cc1`, the Potency result (in assay [3]; in [4]; in the assay with Aromatase (Homo sapiens); in assay [5]) was “inactive” throughout.
Turning to `CCCCc1oc2ccccc2c1C(=O)c1cc(I)c(OCCN(CC)CC)c(I)c1`, the Potency result in [6], in assay [7], in [8], in assay [9] and in assay [4] was “inactive” in each case. Moreover, the Potency entry with Aromatase (Homo sapiens) was “inactive and 43.6 µM (active)”; in assay [5] it was “inactive and 43.6 µM (active)”.
Take `O=C(/C=C/C=C/c1ccc2c(c1)OCO2)N1CCCCC1`: the Potency entry (in [2]; in assay [6]; in assay [3]; in assay [7]; in [4]; with Aromatase (Homo sapiens)) was “inactive” in each case. Moreover, in assay [5], the Potency result is “inactive”. In assay [8], the Potency was 1.37 µM (active) and 3.86 µM (active).
On to `CN(C)c1nc(N(C)C)nc(N(C)C)n1`, for which the Potency result in assay [3] and in assay [4] was “inactive” throughout.
With `COc1cc([C@@H]2c3cc4c(cc3[C@H](O)[C@H]3COC(=O)[C@H]23)OCO4)cc(OC)c1OC`, the Potency in assay [1] was 29.8 nM (active) and 24.3 nM (active). For the same compound, the Potency entry (in assay [2]; in assay [4]; with Aromatase (Homo sapiens); in [5]) was “inactive” throughout.
